According to PMC7862700, “An all-to-all approach to the identification of sequence-specific readers for epigenetic DNA modifications on cytosine”:

Tests used:
Test in all cases: DAPPL (digital affinity profiling via proximity ligation, sequencing); 10 mM Tris-HCl pH 7.5, 50 mM NaCl, 1 mM DTT, 4% glycerol, room temperature, 30 min; GST-TFs on glutathione beads, 16-mer random dsDNA library, 0.1% formaldehyde crosslink after washing; high values mean tight binding
Details in all cases: protein: recombinant; tags: N-terminal GST; dsDNA, one strand shown
ERF = biological target: T1, ERF (Homo sapiens, UniProt P50548 1-548)
T1 sequence: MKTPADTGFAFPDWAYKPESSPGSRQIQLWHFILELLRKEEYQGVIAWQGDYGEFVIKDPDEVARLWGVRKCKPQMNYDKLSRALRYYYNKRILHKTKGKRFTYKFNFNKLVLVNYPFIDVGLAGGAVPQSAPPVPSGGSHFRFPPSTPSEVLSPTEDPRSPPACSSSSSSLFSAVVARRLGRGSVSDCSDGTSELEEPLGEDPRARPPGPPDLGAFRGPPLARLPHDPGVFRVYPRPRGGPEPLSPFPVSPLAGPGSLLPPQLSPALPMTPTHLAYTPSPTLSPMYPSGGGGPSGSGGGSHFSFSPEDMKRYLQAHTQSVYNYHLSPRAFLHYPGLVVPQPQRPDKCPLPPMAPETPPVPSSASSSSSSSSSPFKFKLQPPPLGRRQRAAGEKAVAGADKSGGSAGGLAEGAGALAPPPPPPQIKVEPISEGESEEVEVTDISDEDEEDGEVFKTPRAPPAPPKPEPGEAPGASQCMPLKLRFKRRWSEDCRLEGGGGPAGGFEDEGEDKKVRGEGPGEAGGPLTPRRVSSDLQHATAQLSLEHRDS
Method in brief: (§1)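 Human transcription factors carrying a GST fusion were produced in yeast, bound to glutathione beads, tagged with DNA barcodes and pooled together with a tag-only sample. Each pool was held with 200 nmole of a random double-stranded 16-mer DNA library in Tris/NaCl/DTT/glycerol buffer for 30 min at room temperature, then washed, crosslinked in 0.1% formaldehyde, proximity-ligated with BsaI/T4 ligase (1 h, 37 °C), PCR-amplified and sequenced on an Illumina NextSeq500. Binding signal is the read frequency of each hexamer for a given factor divided by its frequency in the tag-only sample.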

ETV3L = biological target: T2, ETV3L (Homo sapiens, UniProt Q6ZN32 1-361)
T2 sequence: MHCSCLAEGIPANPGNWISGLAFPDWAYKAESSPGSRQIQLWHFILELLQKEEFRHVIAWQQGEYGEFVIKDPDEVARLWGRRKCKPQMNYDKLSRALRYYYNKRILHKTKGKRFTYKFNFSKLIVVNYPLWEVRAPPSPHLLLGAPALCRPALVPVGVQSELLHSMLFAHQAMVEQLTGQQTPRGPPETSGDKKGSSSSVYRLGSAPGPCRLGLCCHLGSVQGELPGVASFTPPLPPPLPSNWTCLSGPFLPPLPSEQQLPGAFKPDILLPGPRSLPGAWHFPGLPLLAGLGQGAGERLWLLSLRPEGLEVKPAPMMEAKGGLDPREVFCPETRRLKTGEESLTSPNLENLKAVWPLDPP
Method in brief: as §1

ETS2 = biological target: T3, ETS2 (Homo sapiens, UniProt P15036 1-469)
T3 sequence: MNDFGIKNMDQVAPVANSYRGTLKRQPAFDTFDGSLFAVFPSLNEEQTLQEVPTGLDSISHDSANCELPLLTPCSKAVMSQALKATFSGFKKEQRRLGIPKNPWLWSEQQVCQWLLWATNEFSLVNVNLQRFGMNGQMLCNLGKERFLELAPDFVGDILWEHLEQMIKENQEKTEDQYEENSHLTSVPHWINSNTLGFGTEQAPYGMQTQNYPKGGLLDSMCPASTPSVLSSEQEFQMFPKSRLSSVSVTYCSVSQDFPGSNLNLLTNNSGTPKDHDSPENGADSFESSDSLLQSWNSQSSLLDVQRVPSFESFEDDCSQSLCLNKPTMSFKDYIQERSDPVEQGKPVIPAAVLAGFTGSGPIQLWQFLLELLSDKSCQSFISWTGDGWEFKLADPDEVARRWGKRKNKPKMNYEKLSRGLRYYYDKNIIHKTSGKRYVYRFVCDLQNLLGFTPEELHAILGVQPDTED
Method in brief: as §1

SPDEF = biological target: T4, SPDEF (Homo sapiens, UniProt O95238 1-335)
T4 sequence: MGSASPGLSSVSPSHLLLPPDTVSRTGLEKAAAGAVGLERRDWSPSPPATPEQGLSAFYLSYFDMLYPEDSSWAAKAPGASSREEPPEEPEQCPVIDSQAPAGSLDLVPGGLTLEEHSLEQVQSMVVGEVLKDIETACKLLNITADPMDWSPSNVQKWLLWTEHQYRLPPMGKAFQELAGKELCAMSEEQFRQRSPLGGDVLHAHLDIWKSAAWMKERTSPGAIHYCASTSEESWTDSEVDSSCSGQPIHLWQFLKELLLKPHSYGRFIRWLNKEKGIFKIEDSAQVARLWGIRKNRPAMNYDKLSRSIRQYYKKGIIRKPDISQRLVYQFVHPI
Method in brief: as §1

ETV7 = biological target: T5, ETV7 (Homo sapiens, UniProt Q9Y603 1-341)
T5 sequence: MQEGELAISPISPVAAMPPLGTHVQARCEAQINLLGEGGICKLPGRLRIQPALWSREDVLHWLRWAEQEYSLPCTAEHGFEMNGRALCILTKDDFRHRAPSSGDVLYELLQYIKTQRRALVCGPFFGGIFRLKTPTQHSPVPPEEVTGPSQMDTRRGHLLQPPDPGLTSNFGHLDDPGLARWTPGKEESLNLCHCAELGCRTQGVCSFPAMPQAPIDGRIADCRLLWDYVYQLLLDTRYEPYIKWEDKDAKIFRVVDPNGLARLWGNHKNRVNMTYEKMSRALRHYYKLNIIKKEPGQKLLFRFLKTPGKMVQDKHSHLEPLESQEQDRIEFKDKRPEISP
Method in brief: as §1

ELF5 = biological target: T6, ELF5 (Homo sapiens, UniProt Q9UKW6-2 1-255)
T6 sequence: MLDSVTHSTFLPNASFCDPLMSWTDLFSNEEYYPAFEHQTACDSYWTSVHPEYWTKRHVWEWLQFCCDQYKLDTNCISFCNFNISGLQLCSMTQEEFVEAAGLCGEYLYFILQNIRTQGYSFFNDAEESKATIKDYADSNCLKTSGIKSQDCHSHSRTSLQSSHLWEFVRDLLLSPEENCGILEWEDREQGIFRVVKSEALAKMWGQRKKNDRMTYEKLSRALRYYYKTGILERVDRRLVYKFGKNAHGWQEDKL
Method in brief: as §1

ETV3 = biological target: T7, ETV3 (Homo sapiens, UniProt P41162-2 1-143)
T7 sequence: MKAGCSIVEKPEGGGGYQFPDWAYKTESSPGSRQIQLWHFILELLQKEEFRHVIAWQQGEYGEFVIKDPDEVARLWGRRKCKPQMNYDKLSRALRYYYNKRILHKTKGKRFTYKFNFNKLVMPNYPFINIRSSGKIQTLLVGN
Method in brief: as §1

ETV6 = ETV6 (Homo sapiens, UniProt P41212 1-452)
Sequence of ETV6 (P41212 whole entry): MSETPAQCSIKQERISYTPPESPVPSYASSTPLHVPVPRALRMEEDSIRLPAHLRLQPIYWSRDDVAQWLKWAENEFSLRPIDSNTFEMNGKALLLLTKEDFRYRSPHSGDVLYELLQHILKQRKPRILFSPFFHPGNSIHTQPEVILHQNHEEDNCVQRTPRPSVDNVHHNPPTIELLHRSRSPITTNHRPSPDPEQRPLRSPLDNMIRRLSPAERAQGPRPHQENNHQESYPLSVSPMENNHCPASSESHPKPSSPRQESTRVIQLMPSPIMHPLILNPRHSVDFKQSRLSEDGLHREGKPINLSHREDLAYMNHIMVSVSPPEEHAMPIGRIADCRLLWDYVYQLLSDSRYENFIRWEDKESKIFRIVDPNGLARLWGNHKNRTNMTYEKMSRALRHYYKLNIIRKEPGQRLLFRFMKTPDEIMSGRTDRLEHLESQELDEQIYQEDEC
Method in brief: as §1

AAGTGT was tested, and the binding signal (ERF) was 1.24 fold enrichment (6-mer frequency, TF over GST control), the binding signal (ETV3L) was 1.2 fold enrichment (6-mer frequency, TF over GST control) and the binding signal (ETS2) was 1.38 fold enrichment (6-mer frequency, TF over GST control). The binding signal (SPDEF) was 1.32 fold enrichment (6-mer frequency, TF over GST control), the binding signal (ETV7) was 1.42 fold enrichment (6-mer frequency, TF over GST control) and the binding signal (ELF5) was 1.43 fold enrichment (6-mer frequency, TF over GST control). For the same sequence, the binding signal (ETV3) was 1.23 fold enrichment (6-mer frequency, TF over GST control) and the binding signal (ETV6) was 1.35 fold enrichment (6-mer frequency, TF over GST control).
With TTTCAA the binding signal (ERF) was 1.22 fold enrichment (6-mer frequency, TF over GST control), the binding signal (ETV3L) was 1.28 fold enrichment (6-mer frequency, TF over GST control) and the binding signal (ETS2) was 1.24 fold enrichment (6-mer frequency, TF over GST control). The binding signal (SPDEF) was 1.16 fold enrichment (6-mer frequency, TF over GST control), the binding signal (ETV7) was 1.3 fold enrichment (6-mer frequency, TF over GST control) and the binding signal (ELF5) was 1.26 fold enrichment (6-mer frequency, TF over GST control). For the same sequence, the binding signal (ETV3) was 1.31 fold enrichment (6-mer frequency, TF over GST control) and the binding signal (ETV6) was 1.21 fold enrichment (6-mer frequency, TF over GST control).
With AAGAAG the binding signal (ERF) was 1.01 fold enrichment (6-mer frequency, TF over GST control), the binding signal (ETV3L) was 1.04 fold enrichment (6-mer frequency, TF over GST control) and the binding signal (ETS2) was 1.04 fold enrichment (6-mer frequency, TF over GST control). The binding signal (SPDEF) was 1.01 fold enrichment (6-mer frequency, TF over GST control), the binding signal (ETV7) was 1.16 fold enrichment (6-mer frequency, TF over GST control) and the binding signal (ELF5) was 1.12 fold enrichment (6-mer frequency, TF over GST control). For the same sequence, the binding signal (ETV3) was 1.05 fold enrichment (6-mer frequency, TF over GST control) and the binding signal (ETV6) was 1.16 fold enrichment (6-mer frequency, TF over GST control).
With GCTTAT the binding signal (ERF) was 1.31 fold enrichment (6-mer frequency, TF over GST control), the binding signal (ETV3L) was 1.23 fold enrichment (6-mer frequency, TF over GST control) and the binding signal (ETS2) was 1.36 fold enrichment (6-mer frequency, TF over GST control). For the same sequence, the binding signal (SPDEF) was 1.43 fold enrichment (6-mer frequency, TF over GST control), the binding signal (ETV7) was 1.43 fold enrichment (6-mer frequency, TF over GST control) and the binding signal (ELF5) was 1.15 fold enrichment (6-mer frequency, TF over GST control). For the same sequence, the binding signal (ETV3) was 1.2 fold enrichment (6-mer frequency, TF over GST control) and the binding signal (ETV6) was 1.23 fold enrichment (6-mer frequency, TF over GST control).
For TTGCTC, the binding signal (ERF) was 1.44 fold enrichment (6-mer frequency, TF over GST control), the binding signal (ETV3L) was 1.28 fold enrichment (6-mer frequency, TF over GST control) and the binding signal (ETS2) was 1.33 fold enrichment (6-mer frequency, TF over GST control). The binding signal (SPDEF) was 1.2 fold enrichment (6-mer frequency, TF over GST control), the binding signal (ETV7) was 1.59 fold enrichment (6-mer frequency, TF over GST control) and the binding signal (ELF5) was 1.18 fold enrichment (6-mer frequency, TF over GST control). For the same sequence, the binding signal (ETV3) was 1.2 fold enrichment (6-mer frequency, TF over GST control) and the binding signal (ETV6) was 1.22 fold enrichment (6-mer frequency, TF over GST control).
With TGATCC the binding signal (ERF) was 1.23 fold enrichment (6-mer frequency, TF over GST control), the binding signal (ETV3L) was 1.28 fold enrichment (6-mer frequency, TF over GST control) and the binding signal (ETS2) was 1.25 fold enrichment (6-mer frequency, TF over GST control). The binding signal (SPDEF) was 1.63 fold enrichment (6-mer frequency, TF over GST control), the binding signal (ETV7) was 1.12 fold enrichment (6-mer frequency, TF over GST control) and the binding signal (ELF5) was 1.35 fold enrichment (6-mer frequency, TF over GST control). For the same sequence, the binding signal (ETV3) was 1.24 fold enrichment (6-mer frequency, TF over GST control) and the binding signal (ETV6) was 1.26 fold enrichment (6-mer frequency, TF over GST control).
AAATTA was tested, and the binding signal (ERF) was 1.26 fold enrichment (6-mer frequency, TF over GST control), the binding signal (ETV3L) was 1.31 fold enrichment (6-mer frequency, TF over GST control) and the binding signal (ETS2) was 1.27 fold enrichment (6-mer frequency, TF over GST control). The binding signal (SPDEF) was 1.18 fold enrichment (6-mer frequency, TF over GST control), the binding signal (ETV7) was 1.32 fold enrichment (6-mer frequency, TF over GST control) and the binding signal (ELF5) was 1.24 fold enrichment (6-mer frequency, TF over GST control). For the same sequence, the binding signal (ETV3) was 1.29 fold enrichment (6-mer frequency, TF over GST control) and the binding signal (ETV6) was 1.25 fold enrichment (6-mer frequency, TF over GST control).
